Structures are written as SMILES. About 14,000 (4.5%) of roughly 310,000 compounds showed an effect of 50% or more. Effects have a minus sign here. What follows is part of a selection rich in strong results, with near analogues and random picks from the rest.
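Note: peak tail current of the secondary pulse compared with the same well before compound.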

For this experiment, the target named is human ether-à-go-go-related gene (hERG) potassium channel (human, UniProt Q12809). Briefly: primary screen, population patch clamp on CHO cells stably expressing hERG; higher = less effect of the substance.
human ether-à-go-go-related gene (hERG) potassium channel, sequence (Q12809 whole entry, looked up): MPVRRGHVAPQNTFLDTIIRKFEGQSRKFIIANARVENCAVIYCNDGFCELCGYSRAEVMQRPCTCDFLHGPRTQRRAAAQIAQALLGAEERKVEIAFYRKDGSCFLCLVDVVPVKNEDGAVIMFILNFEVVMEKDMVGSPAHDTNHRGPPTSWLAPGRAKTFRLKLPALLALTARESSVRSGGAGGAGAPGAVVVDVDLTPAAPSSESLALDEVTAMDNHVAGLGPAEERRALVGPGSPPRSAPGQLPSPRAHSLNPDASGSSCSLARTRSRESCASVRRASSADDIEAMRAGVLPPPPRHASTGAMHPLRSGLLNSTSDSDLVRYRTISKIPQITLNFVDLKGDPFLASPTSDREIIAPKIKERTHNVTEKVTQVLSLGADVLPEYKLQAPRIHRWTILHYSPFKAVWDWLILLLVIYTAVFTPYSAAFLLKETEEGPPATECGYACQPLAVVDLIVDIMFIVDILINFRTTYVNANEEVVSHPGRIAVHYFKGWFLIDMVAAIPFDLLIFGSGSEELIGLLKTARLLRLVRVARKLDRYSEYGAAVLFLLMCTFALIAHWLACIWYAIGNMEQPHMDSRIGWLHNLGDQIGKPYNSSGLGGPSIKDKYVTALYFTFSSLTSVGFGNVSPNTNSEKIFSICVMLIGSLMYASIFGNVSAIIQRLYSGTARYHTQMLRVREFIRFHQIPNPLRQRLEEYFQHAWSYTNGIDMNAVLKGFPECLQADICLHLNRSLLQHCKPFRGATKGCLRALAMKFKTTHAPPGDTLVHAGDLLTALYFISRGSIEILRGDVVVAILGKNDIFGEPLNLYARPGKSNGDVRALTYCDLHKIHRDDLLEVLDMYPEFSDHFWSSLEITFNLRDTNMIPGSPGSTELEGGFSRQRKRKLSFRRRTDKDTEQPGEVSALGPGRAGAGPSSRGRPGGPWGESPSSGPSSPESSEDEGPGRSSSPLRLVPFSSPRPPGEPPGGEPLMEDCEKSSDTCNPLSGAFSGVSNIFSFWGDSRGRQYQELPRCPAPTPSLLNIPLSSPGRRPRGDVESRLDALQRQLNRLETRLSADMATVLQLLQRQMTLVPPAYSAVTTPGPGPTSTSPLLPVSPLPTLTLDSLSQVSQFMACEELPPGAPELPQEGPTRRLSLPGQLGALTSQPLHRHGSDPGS
Consider `O=C(N/N=C/c1cn(-c2ccccc2)nc1-c1cccnc1)c1ccc(F)cc1`, for which the “hERG current change (%, negative = inhibition) at 10uM” value is listed as -41.3%.
The value for `O=C(O)c1cc(N/N=C/c2c[nH]c3ccccc23)ccc1Cl` was 10.3%; that for `CC(=O)Nc1ccc(NC(=O)CN(C)S(=O)(=O)c2ccc3nc(C)sc3c2)cc1` was 25.7%.
The value for `Cc1ccc(S(=O)(=O)N2CCCC2)cc1C(=O)NCc1ccccc1CN1CCCC1` was -52.3%; that for `CC(=O)N1CCC(N(C(=O)Nc2ccc(C)c(C)c2)C2CCCC2)CC1` was -31.2%.
The value for `CCOC(=O)C(CC(=O)Nc1nc(C(C)=O)c(C)s1)C(C)c1ccccc1` (centres unmarked) was 2.61%.
Regarding `CN1Cc2c(N3CCOCC3)nc3sc(C#N)c(N)c3c2CC1(C)C`, the “hERG current change (%, negative = inhibition) at 10uM” value was -8.57%.
Under `O=C(COc1coc(CN2CCN(c3ccccc3)CC2)cc1=O)Nc1ccccc1F` stands -3.41%.
The value for `CCC(C)Sc1cc(-c2nc3ccc(C)cn3c2NCc2ccccc2)ccc1OC.O=C(O)C(F)(F)F` (centres unmarked) was -1.12%; that for `CN1CCN(Cc2nc(N)nc(Nc3ccc4c(c3)OCCO4)n2)CC1` was -26.1%.
The value for `O=C(CN1CCCCC1)NCC(=O)Nc1ccc(Br)cc1C(=O)c1ccccc1` was -79.1%; that for `Fc1ccccc1N1CCN(C2CCCN(Cc3ccccc3C(F)(F)F)C2)CC1` (centres unmarked) was -5.91%.
Regarding `CCN1CCN(c2ccc(S(=O)(=O)N3CCCCC3)cc2NC(=O)Cc2ccccc2)CC1`, the “hERG current change (%, negative = inhibition) at 10uM” value is reported as -33.5%.
The value for `COc1ccc(-c2nc(CS(=O)CC(=O)NC3CCC(C)CC3)c(C)o2)cc1OC` (centres unmarked) was -34.6%; that for `CC(=O)c1ccccc1NS(=O)(=O)c1ccc2c(c1)CC(=O)N2` was 2.66%.
Under `CCOc1ccc(NC(=O)CCN2CCN(S(=O)(=O)c3ccc(OC)cc3)CC2)cc1` stands -28.8%; under `CN1CCN(Cc2nc3c(c(=O)[nH]c(=O)n3C)n2CCc2ccccc2)CC1`, -28.1%.
Under `O=C(O)CN1C(=O)/C(=C\c2cc(Br)ccc2OCc2ccc(Cl)cc2)SC1=S` stands 15.2%; under `COc1cccc(CNC(C)(C)CO)c1OCc1ccc(Cl)cc1.Cl`, -56.6%; under `CCOC(=O)c1ccc2c(c1)n(CC)c(/C=C/N(C)c1ccccc1)[n+]2CC.[I-]`, -74.3%.
In the case of `Cc1[nH]c2ccccc2c1/C=N/NC(=O)c1cccc(S(=O)(=O)Nc2cccc(C(F)(F)F)c2)c1`, the “hERG current change (%, negative = inhibition) at 10uM” value amounted to 18.6%.
The value for `C/C(=N/NC(=O)c1cccs1)c1c(C)[nH]n(-c2nc3ccccc3s2)c1=O` was 7.38%.
As for `O=C(CCN1C(=O)COc2ccccc21)N1CCN(c2ccccc2)CC1`, the “hERG current change (%, negative = inhibition) at 10uM” value is on record as -15%.
The value for `Cc1ccc(C(=O)N/C(=C/c2ccc(-c3cccc([N+](=O)[O-])c3)o2)C(=O)NC(C)C)cc1` was -30.8%.
The value for `CC1CCN(CCCNC(=O)c2ccc(CSCc3cccc(Cl)c3)o2)CC1` was -74.8%; that for `CN(CC(=O)Nc1ccccc1C(F)(F)F)C(=O)CCc1nc2sc3c(c2c(=O)[nH]1)CCCC3` was 7.94%; that for `Cc1cc(C(=O)N2CCC(Cc3ccccc3)CC2)ccc1[N+](=O)[O-]` was -38.5%.
The value for `CC(=O)Nc1ccc(NC(=O)CSc2nnc(-c3ccco3)n2Cc2ccco2)cc1` was -1.79%; that for `CC(C)C[C@H](NC(=O)c1nc[nH]c1C(=O)NC1CCN(C(=O)OC(C)(C)C)CC1)C(=O)OCc1ccccc1` was 3.48%.
Turning to `CCOC(=O)c1[nH]c2ccc(C)cc2c1N=C(C)N(C)C`, the “hERG current change (%, negative = inhibition) at 10uM” value stood at -9.99%.
For `Cc1ccc(C(=O)Nc2cc(C(F)(F)F)ccc2-n2cncn2)o1`, the “hERG current change (%, negative = inhibition) at 10uM” value stood at -9.88%.
The value for `O=C(Nc1cc(C(F)(F)F)ccc1Cl)c1ccc(NC(=O)C(F)(F)F)cc1` was 0.159%; that for `Cc1cccc(C(=O)N2CCCN(C(=O)c3cccc(C)c3)CC2)c1` was -0.26%; that for `CC(=O)N1N=C(c2ccc(C)cc2)CC1c1ccc2c(c1)OCO2` (centres unmarked) was -30.1%.
Regarding `CCC(C)NC(=O)CSC1=Nc2ccccc2C2=NC(CCC(=O)NCc3ccco3)C(=O)N12` (centres unmarked), the “hERG current change (%, negative = inhibition) at 10uM” value is listed as -1.01%.
Under `Cc1noc(NS(=O)(=O)c2ccc(NC(=O)CSc3nc4ccccc4s3)cc2)c1C` stands -2.99%; under `O=[N+]([O-])c1cccc2c(N3CCCC3)ccnc12`, -77.7%; under `CCOc1ccc(OCCC(=O)OCC(=O)NCc2ccc(Cl)cc2)cc1`, 8.85%.
Under `CCN(CC(=O)NCc1ccc(F)cc1)C(=O)Cc1ccc(OC)cc1` stands -63.5%; under `CCCN1CCC(=O)N([C@H](CSc2ccc(OC)cc2)Cc2ccccc2)CC1`, -70.5%; under `COCCNc1c(-c2cc3ccc(C)c(C)c3[nH]c2=O)nc2ccccn12`, -74.9%.
The value for `COc1cccc(NC(=O)NNS(=O)(=O)c2ccc(OC)cc2OC)c1` was -3%.
Regarding `CCc1cc(=O)oc2cc(C)cc(OC(C)C(=O)NC3CCN(Cc4ccccc4)CC3)c12` (centres unmarked), the “hERG current change (%, negative = inhibition) at 10uM” value is on record as -32.8%.
The value for `Cc1cc(NC(=O)CN2CCN(S(=O)(=O)c3ccc4ccccc4c3)CC2)no1` was -14.7%.
